# Screens as filed in PubChem BioAssay.
# Most compounds without a hit are left out; they make up all but 20% or so of the library.
# Pf growth 96h – P. falciparum growth inhibition at 96 hour, primary screen for plastid delayed-death inhibitors; P. falciparum luciferase reporter growth, 96 h; Potency, µM (doses to about 28.7 µM), actives largely listed as inhibitors; 6.9% of 320,000 active
#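 Cell-based qHTS: luciferase-tagged P. falciparum in erythrocytes (2% hematocrit, 0.05% parasitemia final) incubated with compounds for 96 hours, 37 C, 5% CO2; luciferase detection reagent then added and luminescence measured.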
# Cycloheximide cs – counter-screen for Shiga toxin inhibitors: cycloheximide protein synthesis inhibition; cell reporter, cycloheximide protein synthesis inhibition counterscreen; max response, %; 12% of 300,000 active; in the data active means max response mostly above about 13%, no sharp cut-off; inactive means mostly below about 14%; further: read at 38.3 µM for the half of the compounds with a filed dose
# HCMV antiviral – inhibitors of human cytomegalovirus | AID 1259415 | 4.5% of 410,000 active | HFF cells, HCMV-luciferase reporter, 72 h; stronger effect = lower value | activity change, negative = inhibition, % at 57.5 µM; in the data active means activity change below about -60%; inconclusive means no clear call, values can overlap the other calls; inactive means above about -39%
#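 Steps: HFFs plated, 16 h 37C; compounds added; HCMV-luciferase added to MOI 1 PFU/cell; 72 h 37C; OneGlo reagent, 5 min room temperature; luminescence read, normalized to controls.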
# Shiga toxin inh – inhibitors of Shiga toxin in Vero cells | Vero cells, Shiga toxin protein synthesis inhibition reporter | inhibition, % at 38.7 µM | 9.2% of 290,000 active | AID 2315; in the data active means inhibition mostly above about 28%, no sharp cut-off; inactive means mostly below about 43%
# Pf growth 48h – P. falciparum growth inhibition at 48 hours (one generation) | P. falciparum luciferase growth in erythrocytes, 48 h | Potency, µM (highest dose often 28.7 µM), hits mostly inhibitors | 5.9% of 310,000 active
#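 A one-generation exposure of luciferase-tagged malaria parasites in RPMI 1640/Albumax erythrocyte culture, 37 C and 5% CO2. Inhibition is inferred from decreased luminescence after adding detection reagent.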
# A number is an active result; - = inactive; ? = inconclusive; . = not tested or not shown; + = active, no number. Unless noted, the call rests on the fitted dose curve; in most records, active means well fitted inhibition curve with a large enough effect; inconclusive means small, poorly fitted or top-dose-only effect, or another doubt; inactive means no such curve, though single readings can be large or run the other way.
SMILES,Pf growth 96h,Cycloheximide cs,HCMV antiviral,Shiga toxin inh,Pf growth 48h
CCOC(=O)N1CCC(n2c(SCC(=O)NCCC3=CCCCC3)nc3ccccc3c2=O)CC1,?,-,-,-,9.3µM
CC(Oc1ccc(F)cc1)C(=O)Nc1cc(C(F)(F)F)ccc1-n1cncn1 (configuration not stated),0.41µM,.,-,.,0.59µM
CCN(CC)CCOCCOC(=O)C(CC)(CC)c1ccccc1,-,-,-,-,-
COc1ccc(CC(=O)NCC2CCCN(Cc3ccc(OC(F)(F)F)cc3)C2)cc1 (configuration not stated),?,-,-,-,9.3µM
Cc1ccc(OCCC(=O)NCCc2ccc(S(N)(=O)=O)cc2)cc1,-,-,-,-,-
COc1ccc(-c2nnc(SCC(=O)N(Cc3ccccc3)C(C)(C)C)o2)cc1OC,.,-,-95,-,12µM
O=C(O)c1cccc2c1-c1ccccc1/C2=N\Nc1ccccc1,-,50.0,-,116.2,-
COc1ccc(CCNC(=O)c2cccc(NC(=O)CC3SC(N4CCCCC4)=NC3=O)c2)cc1OC (configuration not stated),?,-,-,-,11.7µM
CC(=O)Nc1ccccc1-c1ccccc1[N+](=O)[O-],.,.,-,.,.
CCN(CC)c1ccc(N=Cc2c(O)n(-c3ccc(Cl)cc3)c(=O)[nH]c2=O)cc1,?,-,-,-,-
CC(=O)[C@@]1(O)Cc2c(O)c3c(c(O)c2[C@H](O[C@H]2C[C@H](N)[C@H](O)[C@H](C)O2)C1)C(=O)c1ccccc1C3=O,.,.,-99,.,.
O=C(O)c1cc(-c2ccc(/C=N/N3C(=O)C4C5C=CC(C6CC56)C4C3=O)o2)ccc1Cl (configuration not stated),-,-,-,-,-
Cc1cccc(CSc2nnc3[nH]c(=O)cc(-c4ccccc4)n23)c1,.,.,-,.,.
COC(=O)c1ccc2[nH]c(C(C)(C)O)c(C)c2c1,-,23,-,40,-
COc1ccc(NC(=O)c2ccc(C)o2)c([N+](=O)[O-])c1,-,22,-,-,-
CCCCCCc1cc2cc(-c3nnc(-c4ccccc4OC)o3)c(=O)oc2cc1O,.,-,-74,-,3.7µM
Cc1ccc(N2C(=O)N(Cc3cc(=O)n4ccccc4n3)c3ccccc3S2(=O)=O)cc1Cl,.,.,-,.,.
CCCCOC(=O)c1ccc(NC(=O)c2csnn2)cc1,.,.,-,.,.
Cc1ccc(S(=O)(=O)N2CCN(c3ncnc4sccc34)CC2)cc1C,11.7µM,.,-72.3,.,13.1µM
COc1ccc(CCC(=O)Nc2ccc(N3CCOCC3)c(S(=O)(=O)Nc3ccc(OC)cc3)c2)cc1,.,.,-,.,.
Cc1cccc(N(C(=O)c2ccc(CN3CCOCC3)o2)C(C(=O)NC(C)(C)C)c2ccc(F)cc2)c1 (configuration not stated),?,-,-,-,8.3µM
COc1ccc(C(=O)N2N=C(c3ccccc3)CC2(O)C(F)(F)F)cc1 (configuration not stated),?,-,-,-,-
C/C(=N\NC(=O)c1ccccc1[N+](=O)[O-])c1ccc(Br)s1,-,-,-,-,-
CC1(C)S[C@@H]2[C@H](NC(=O)[C@H](NC(=O)N3CCN(S(C)(=O)=O)C3=O)c3ccccc3)C(=O)N2[C@H]1C(=O)O,-,.,.,.,-
CCOC(=O)/C(=N\O)C1=NC(C)(C)Cc2ccccc21,-,-,-,-,-
SMILES,Pf growth 96h,Cycloheximide cs,HCMV antiviral,Shiga toxin inh,Pf growth 48h
O=C(Nc1ccccc1)c1ccc(-c2ccccc2Cl)o1,-,37.6,-,-,-
COc1ccc(CNC(=O)C(=O)c2cn(CC(=O)N3CCOCC3)c3ccccc23)cc1,-,-,-,-,-
CCCCc1ccc(NC(=S)N2CCC(O)CC2)cc1,-,-,-,-,-
CC(=O)C1=C(O)C(=O)N(c2ccccn2)C1c1ccc(C)cc1 (configuration not stated),0.37µM,-,-,-,-
CCc1ccc(OCC(=O)N(Cc2ccco2)Cc2ccco2)cc1,.,.,-,.,.
CN(C)c1ccc(/C=C/C(=O)c2cc(Cl)ccc2O)cc1,-,-,-,-,-
COc1ccc(NC(=O)C(C)(C)Oc2ccc(Cl)cc2)cn1,-,.,-,.,-
CCN(CC)c1ccc(C(=O)NN)cc1,-,-,-,-,-
O=C(Nc1ccc(F)cc1F)c1c(C(F)(F)F)ccnc1Oc1cccc(C(F)(F)F)c1,10µM,-,-,-,15µM
N=C1S/C(=C\c2cn[nH]c2-c2ccc(F)cc2)C(=O)N1c1ccccc1F,?,20.0,-,-,-
Cc1ccc(NCC(=O)Nc2cccc(F)c2)cc1S(=O)(=O)N1CCCCCC1,0.208µM,-,-97.7,-,0.262µM
COc1ccc2[nH]c(=O)c(CN(Cc3ccco3)Cc3nnnn3Cc3ccccc3)cc2c1,.,-,-,-,?
CC(C)(C)OC(=O)N1CCC(c2c(C(=O)NCCN3CCC(Cc4ccccc4)CC3)cnn2-c2cccc(Cl)c2)CC1,.,.,-100,.,.
CCOC(=O)c1ccc(COC(=O)c2nonc2N)cc1,?,22,-,-,-
Oc1ccccc1-c1cc(-c2ccccc2)n[nH]1,.,.,-,.,.
O=C(OCC(=O)c1ccc[nH]1)c1ccccc1,-,47,-,118,-
CCOC(=O)c1c(NC(=O)c2ccn(CC)n2)sc2c1CCCC2,.,-,-,-,10µM
CN(C)C(=O)c1ccc(NC(=O)COc2cccc3c2OC(C)(C)C3)cc1,-,.,-101,.,?
C=CCC[C@@H](Cc1ccc(F)cc1)C(=O)OC[C@@H](Cc1ccccc1)NC(=O)[C@H](CC=C)CC(=O)NCCO,.,.,-,.,.
Cc1ccc(-c2nc3c(c(=O)c4ccccc4n3C)c(=O)n2-c2ccc(F)cc2)cc1,-,-,-,-,8.28µM
O=S(=O)(/N=C(/Nc1ccccn1)c1ccccc1)c1ccc(F)cc1,-,-,-,22.1,-
Cc1ccc(NS(=O)(=O)c2ccc3nc(-c4ccccc4)[nH]c3c2)c(Cl)c1,.,.,-,.,.
COC(=O)c1ccc(C)c(NC(=O)CSc2nnc3ccccn23)c1,-,.,-,.,-
Cc1ccc(CNC(=O)c2nc(SCc3ccccc3C)ncc2Cl)cc1,.,.,-,.,.
O=C(COc1cc(Cl)c(Cl)cc1Cl)Nc1cccc(O)c1,-,38,-,115,-
COc1cccc(C2C=C(c3ccc(Br)s3)Nc3ncnn32)c1OC (configuration not stated),2.3µM,-,.,-,?
Cc1cccc(C)c1NC(=O)Cn1cc(C(=O)c2ccco2)c2ccccc21,.,.,-,.,.
C/C(CC(=O)Nc1cc(C)ccn1)=N\NC(=O)c1ccc(C(C)(C)C)cc1,-,-,-,-,-
Cc1ccc2nc(N(CCN(C)C)C(=O)c3cc(Cl)sc3Cl)sc2c1,-,21.8,-,32.8,-
Cc1ccc(CNC(=O)CSc2n[nH]c(N)n2)cc1,?,-,-,-,-
